According to PubChem BioAssay (NCI):
The panel holds about 83,000 compounds, 20% with a hit somewhere; the sample as a whole holds those more often.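 Negative percent growth values reflect cell death: -40 means 40% of the cells present at the start died, and -100 means all died.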 Calls of active or inactive are those of the source. Rule for the calls: active = growth percent below 10; inactive = the rest.

What was measured:
Experiment in all cases: NCI-60 one-dose screen, 48 h (100 = growth as untreated, 0 = no growth, -100 = all killed)
Details in all cases: 10 µM unless noted
HCT-15 colon = system: HCT-15 colon
HT29 colon = system: HT29 colon
SNB-75 CNS = system: SNB-75 CNS
SNB-19 CNS = system: SNB-19 CNS
U251 CNS = system: U251 CNS
UACC-62 melanoma = system: UACC-62 melanoma
LOX IMVI melanoma = system: LOX IMVI melanoma
SK-MEL-28 melanoma = system: SK-MEL-28 melanoma
SK-MEL-2 melanoma = system: SK-MEL-2 melanoma
EKVX NSCLC = system: EKVX NSCLC
SN12C renal = system: SN12C renal
UO-31 renal = system: UO-31 renal
TK-10 renal = system: TK-10 renal
ACHN renal = system: ACHN renal
CAKI-1 renal = system: CAKI-1 renal
CCRF-CEM leukemia = system: CCRF-CEM leukemia
MOLT-4 leukemia = system: MOLT-4 leukemia
PC-3 prostate = system: PC-3 prostate
SK-MEL-5 melanoma = system: SK-MEL-5 melanoma
A498 renal = system: A498 renal

Measured: growth

O=C(COc1ccc(/C=C2\COc3ccccc3C2=O)cc1)Nc1nccs1
inactive: HCT-15 colon 72.6% | HT29 colon 39.1% | SNB-75 CNS 84.6% | SNB-19 CNS 88.2% | U251 CNS 73% | UACC-62 melanoma 96.4% | LOX IMVI melanoma 63.2% | SK-MEL-28 melanoma 86.5% | SK-MEL-2 melanoma 72.8% | EKVX NSCLC 102% | SN12C renal 114% | UO-31 renal 73.2% | TK-10 renal 88.7% | ACHN renal 94.1% | CAKI-1 renal 103% | MOLT-4 leukemia 22.5%
active: CCRF-CEM leukemia 7.16%

CCN(CC)c1ccc(/C=N\NC(=O)/C=C/C=C/c2ccc3c(c2)OCO3)c(O)c1
inactive: HCT-15 colon 21.3% | HT29 colon 67.8% | SNB-75 CNS 58.8% | SNB-19 CNS 61% | U251 CNS 43.3% | UACC-62 melanoma 29.1% | LOX IMVI melanoma 18.2% | SK-MEL-28 melanoma 52.1% | SK-MEL-2 melanoma 65.7% | EKVX NSCLC 52.2% | SN12C renal 54.1% | UO-31 renal 25% | TK-10 renal 37.8% | ACHN renal 25.6% | CAKI-1 renal 29.3% | CCRF-CEM leukemia 21.7% | MOLT-4 leukemia 18.3%

Cc1ccc(NS(=O)(=O)c2ccc(-c3cnc(C4CC4)o3)cc2)cc1C
inactive: HCT-15 colon 19.5% | SNB-19 CNS 46.8% | PC-3 prostate 22.7% | UACC-62 melanoma 24.1% | LOX IMVI melanoma 39.4% | SK-MEL-28 melanoma 66% | SK-MEL-2 melanoma 38.5% | EKVX NSCLC 27% | SN12C renal 43.6% | UO-31 renal 38.5% | TK-10 renal 44% | ACHN renal 40.7% | CAKI-1 renal 27.2% | CCRF-CEM leukemia 23.5% | MOLT-4 leukemia 30.1%
active: HT29 colon -10.4% | SNB-75 CNS -7.43% | SK-MEL-5 melanoma -3.9% | A498 renal -15.8%

CNC(=O)c1cc(Oc2ccc(NC(=O)Nc3ccc(Cl)c(OC(F)(F)F)c3)c(F)c2)ccn1
inactive: HCT-15 colon 28.8% | HT29 colon 14% | SNB-75 CNS 83% | SNB-19 CNS 30.3% | U251 CNS 32.3% | LOX IMVI melanoma 17.2% | SK-MEL-28 melanoma 13.7% | SK-MEL-2 melanoma 14.4% | EKVX NSCLC 26.2% | UO-31 renal 23% | TK-10 renal 37.3% | ACHN renal 28.2% | CAKI-1 renal 45.8% | A498 renal 36.9% | CCRF-CEM leukemia 30.1% | MOLT-4 leukemia 20.2%
active: UACC-62 melanoma 5.13%

COc1ccc2cc(-c3nn(-c4ccc(C(=O)O)cc4)cc3CO)ccc2c1
inactive: HCT-15 colon 98.1% | HT29 colon 98.7% | SNB-75 CNS 80.9% | SNB-19 CNS 103% | U251 CNS 104% | UACC-62 melanoma 103% | LOX IMVI melanoma 101% | SK-MEL-28 melanoma 112% | SK-MEL-2 melanoma 83.2% | EKVX NSCLC 90.7% | UO-31 renal 86.6% | TK-10 renal 104% | ACHN renal 104% | A498 renal 94.5% | CCRF-CEM leukemia 102% | MOLT-4 leukemia 84.7%

COc1cc2c(cc1-c1c(C)noc1C)ncc1nc(C3CCOCC3)n([C@H](C)COC(F)F)c12
active: A498 renal -13.5%
inactive: HCT-15 colon 22.8% | HT29 colon 24.5% | SNB-75 CNS 29.9% | SNB-19 CNS 47.6% | U251 CNS 51.8% | UACC-62 melanoma 17.8% | LOX IMVI melanoma 12.6% | SK-MEL-28 melanoma 55.8% | SK-MEL-2 melanoma 67% | EKVX NSCLC 50.4% | SN12C renal 57% | TK-10 renal 25.3% | ACHN renal 34.6% | CAKI-1 renal 26.7% | CCRF-CEM leukemia 48.3% | MOLT-4 leukemia 46.6%

CC1=C[C@H]2c3c(c(O)c(O)c4oc(-c5ccccc5)cc(=O)c34)[C@H](c3cc(O)c(O)c4oc(-c5ccccc5)cc(=O)c34)[C@H]2C(C)(C)C1
inactive: HCT-15 colon 11.3% | SNB-19 CNS 11.9% | EKVX NSCLC 14.5% | TK-10 renal 28.4%
active: HT29 colon 9.18% | SNB-75 CNS -8.01% | U251 CNS 2.66% | UACC-62 melanoma -46.3% | LOX IMVI melanoma -86.5% | SK-MEL-28 melanoma 8% | SK-MEL-2 melanoma -3.08% | SN12C renal 1.79% | UO-31 renal -50.2% | ACHN renal 2.25% | CAKI-1 renal -27% | CCRF-CEM leukemia 4.65% | MOLT-4 leukemia 5.24%

CN1CCN=C1c1ccc(NC(=O)c2ccc(C(=O)Nc3ccc(C4=NCCN4C)cc3)cc2)cc1
inactive: HCT-15 colon 108% | HT29 colon 98.8% | SNB-75 CNS 91.2% | SNB-19 CNS 92% | U251 CNS 93.6% | SK-MEL-5 melanoma 84.7% | UACC-62 melanoma 91.8% | SK-MEL-28 melanoma 110% | SK-MEL-2 melanoma 121% | EKVX NSCLC 89.1% | SN12C renal 98.1% | UO-31 renal 82.3% | TK-10 renal 90.4% | ACHN renal 99.3% | A498 renal 117% | CCRF-CEM leukemia 110% | MOLT-4 leukemia 100%

FC(F)(F)Oc1ccc2nc3nc4ccc[nH]c4cc3c2c1
inactive: HCT-15 colon 87% | HT29 colon 73.9% | SNB-75 CNS 61.7% | SNB-19 CNS 58.3% | U251 CNS 65.6% | UACC-62 melanoma 81% | LOX IMVI melanoma 80% | SK-MEL-28 melanoma 94.6% | SK-MEL-2 melanoma 98% | EKVX NSCLC 62.8% | SN12C renal 87.5% | UO-31 renal 61.8% | TK-10 renal 64.7% | A498 renal 98.1% | CCRF-CEM leukemia 75.7% | MOLT-4 leukemia 68.9%
